The values below come from PubChem BioAssay AID1347165 (National Center for Advancing Translational Sciences (NCATS), 2019).

The structures appear in SMILES notation. About 5,700 (2.6%) of roughly 220,000 compounds were called active. Not shown: some 18% with an inconclusive outcome. The sample holds actives, similar compounds and a random draw of the others, so the mix is not that of the screen. Unmarked numbers belong to inactive results. Calls come from the whole dose curve; as a rule, active = well fitted inhibition curve with a large enough effect; inconclusive = small, poorly fitted or top-dose-only effect; inactive = no such curve, though single readings can be large or run the other way.
Potency is the fitted concentration of half-maximal effect.

Chain of Lysine-specific demethylase 5B (Homo sapiens) (Q9UGL1 whole entry, looked up): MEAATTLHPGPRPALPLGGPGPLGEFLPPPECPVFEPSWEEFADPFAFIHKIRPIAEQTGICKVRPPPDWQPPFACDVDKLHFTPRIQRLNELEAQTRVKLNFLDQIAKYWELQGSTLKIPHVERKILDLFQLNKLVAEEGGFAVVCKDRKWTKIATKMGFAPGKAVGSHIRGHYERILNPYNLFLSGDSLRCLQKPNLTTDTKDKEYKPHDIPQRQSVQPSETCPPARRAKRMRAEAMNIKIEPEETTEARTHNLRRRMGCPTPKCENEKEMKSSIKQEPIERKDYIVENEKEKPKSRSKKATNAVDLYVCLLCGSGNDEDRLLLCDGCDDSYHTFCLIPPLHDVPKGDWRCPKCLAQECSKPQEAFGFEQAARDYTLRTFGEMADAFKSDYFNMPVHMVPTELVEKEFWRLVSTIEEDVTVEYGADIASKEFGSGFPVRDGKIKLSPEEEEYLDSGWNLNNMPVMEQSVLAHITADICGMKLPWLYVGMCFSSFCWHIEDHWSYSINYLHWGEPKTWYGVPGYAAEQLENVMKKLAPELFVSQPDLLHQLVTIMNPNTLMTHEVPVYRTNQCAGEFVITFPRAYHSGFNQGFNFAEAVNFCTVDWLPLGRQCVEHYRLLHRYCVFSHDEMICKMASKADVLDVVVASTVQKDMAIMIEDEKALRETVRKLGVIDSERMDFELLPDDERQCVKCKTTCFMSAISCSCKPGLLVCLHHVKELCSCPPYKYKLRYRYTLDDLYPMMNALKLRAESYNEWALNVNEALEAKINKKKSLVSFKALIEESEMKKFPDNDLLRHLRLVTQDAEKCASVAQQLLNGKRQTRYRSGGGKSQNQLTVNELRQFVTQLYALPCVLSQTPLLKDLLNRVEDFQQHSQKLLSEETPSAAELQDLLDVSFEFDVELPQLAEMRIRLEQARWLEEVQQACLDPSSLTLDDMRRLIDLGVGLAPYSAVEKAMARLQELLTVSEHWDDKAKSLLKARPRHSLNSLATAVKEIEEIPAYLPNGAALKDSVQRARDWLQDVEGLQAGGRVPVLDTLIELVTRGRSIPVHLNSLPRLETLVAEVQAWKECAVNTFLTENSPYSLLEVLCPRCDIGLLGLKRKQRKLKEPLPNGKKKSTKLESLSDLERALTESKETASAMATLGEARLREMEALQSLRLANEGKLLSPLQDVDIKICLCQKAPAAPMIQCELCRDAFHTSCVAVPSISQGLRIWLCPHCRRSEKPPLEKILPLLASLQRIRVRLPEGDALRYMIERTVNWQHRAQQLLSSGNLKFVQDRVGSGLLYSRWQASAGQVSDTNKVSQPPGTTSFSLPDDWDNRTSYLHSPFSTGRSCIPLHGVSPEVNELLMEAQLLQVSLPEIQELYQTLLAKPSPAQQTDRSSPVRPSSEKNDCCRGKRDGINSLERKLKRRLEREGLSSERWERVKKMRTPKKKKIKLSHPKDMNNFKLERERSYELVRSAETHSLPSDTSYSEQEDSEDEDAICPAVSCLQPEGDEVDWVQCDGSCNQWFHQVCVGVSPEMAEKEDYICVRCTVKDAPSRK

This test addresses Lysine-specific demethylase 5B (Homo sapiens) (UniProt Q9UGL1). Kind of test: Primary screen for KDM5B Histone Demethylases FDH-coupled qHTS. For activity change, negative = inhibition: 0% is about no effect. Note: nearly all actives have a fitted effect of over 70% in size. The conditions noted are these: FDH-coupled NADH fluorescence (FDH is formaldehyde dehydrogenase); series mostly up to 57.7 µM; activity change, negative = inhibition: at the top concentration. The procedure, abridged:
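Compound dilutions met 200 nM (final) KDM5BΔAP for 10 min at room temperature before substrate addition. The substrate mix held 12.5 µM H3K4me3 with cofactors 25 µM α-ketoglutarate and 50 µM Fe²⁺. NADH signal gain over 30 min defined activity.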
For `CCc1nc2c(c(-c3ccc(Cl)cc3)n1)CCN([S+](=O)([O-])c1cccs1)CC2`, the “activity change, negative = inhibition” value is -5.25%.
On the same count and under the same terms, the same measure for `O=C(O)c1ccc(C(=O)C2CCCCC2C(=O)O)cc1` (centres undefined): -1.13%.
As to `Cc1nn(-c2ncnc3nc[nH]c23)c2c1C(c1ccc(F)cc1F)CC(=O)N2` (centres undefined), the “activity change, negative = inhibition” value is 4.52%.
`Cc1cccc(OCc2nn3c(CN4CCOCC4)nnc3s2)c1`: the “activity change, negative = inhibition” value was 14.6%.
On the same count and under the same terms, with `Cc1cc2c(s1)CCCCCCCCCC/C2=N\Nc1ccc([N+](=O)[O-])cc1` the figure was 2.3%; with `O=C(Nc1ccc2oc(=O)ccc2c1)c1cccc2ccccc12`, -28.6%; with `CC(NC(=O)c1ccc(SC(F)(F)F)cc1)c1ccccn1` (centres undefined), 15.1%.
The same measure, in the same setting: with `COc1ccc(NC(=O)Cc2c(C)c3ccc(O)cc3oc2=O)cc1` the figure was -1590%; with `CC1(C)CC(NC(=O)Nc2ccc(OC(F)(F)F)cc2)CC(C)(C)N1`, -11.3%.
Turning to `COc1ccc(-c2ccnc(-c3nnc(C)n3C3CCN(C)CC3)c2)cc1OC`, the Potency is 31.6 µM (active).
As to `CN(C)C(=O)c1nc(-c2cccnc2)c2ccccn12`, the “activity change, negative = inhibition” value is -6220% [at 86.2 µM].
Still for that read-out and setting: the same measure for `CC1CCCCN1CCNC(=O)c1cc2c(s1)-c1ccccc1OC2` (centres undefined): -2590%; for `CCCNC(=O)N1CC(Oc2ccc(-c3nc(C)no3)cc2)C1`: 9.29%.
On the same count and under the same terms, with `CN(C)c1ccc(C(=O)NCc2nnc3cc(-c4nc(C5CC5)no4)ccn23)cc1` the figure was 14.7%; with `CC(C)NC(=O)C1CCc2nnc(CNC(=O)c3ccc(Cl)cc3Cl)n21` (centres undefined), -7.29% [at 115 µM].
For the compound `O=C(Nc1ccccc1F)c1ccc2c(c1)n(Cc1ccccc1)c(=O)c1ccnn12`, the Potency was 31.6 µM (active).
The same measure, in the same setting: the same measure for `CCOc1ccc(CC(=O)N[C@@H]2CN(c3ncccn3)C[C@H]2CN(C)C)cc1`: 25.1 µM (active); for `O=C(O)Cn1ccc2cc(OCCc3cccc(-c4cccnc4)c3)cnc21`: 35.5 µM (active).
In the case of `COc1ccc(CNC(=O)c2ccc3oc(C(C)C)nc3c2)cc1`, the “activity change, negative = inhibition” value is 3.12%.
Turning to `CCCC(=O)Nc1ccc2c(c1)nc(CCNC(=O)c1ccco1)n2C`, the “activity change, negative = inhibition” value is 7.76%.
On the same count and under the same terms, the same measure for `NS(=O)(=O)c1ccc(F)c(C(=O)NCc2noc(-c3ccco3)n2)c1`: 8.53%; for `CSc1ncc(C(=O)NCCCc2ccccc2)c(C)n1`: 30.1%.
The same measure, in the same setting: with `CCc1ccc(C2C(C(=O)Nc3ccccc3)=C(C)Nc3c(C(=O)Nc4ccc(F)cc4)cnn32)cc1` (centres undefined) the figure was -3.45%; with `COc1ccc(CC(=O)NC(CCSC)c2nc3ccccc3[nH]2)cc1` (centres undefined), 5.81%; with `Cc1cc(=O)oc2cc(OCC(=O)NCc3cccs3)c(Cl)cc12`, -21%.
The same measure, in the same setting: the same measure for `COc1ccc(CNC(=O)CN(Cc2ccccc2Cl)C(=O)c2csnn2)cc1`: -46.8%; for `Cc1noc(-c2ccccc2NC(=O)C2CC(=O)N(c3cccc(C(F)(F)F)c3)C2)n1` (centres undefined): 5%.
With `CC(C)c1nc2c(c(-c3ccc(Cl)cc3)n1)CN(C(=O)c1ccccc1)CC2`, the “activity change, negative = inhibition” value was 0.108%.
Still for that read-out and setting: with `O=C(c1cccc(Cl)c1)N1CCc2nc(C3CC3)nc(-c3ccc(Cl)cc3)c2C1` the figure was -13.9%.
Regarding `Cc1ccccc1CN1Cc2nc(NCc3ccncc3)ccc2OCC1=O`, the Potency is 35.5 µM (active).
For the compound `CC(C(=O)N1CCc2ccccc21)N(C)CC(=O)Nc1ccc(F)cc1` (centres undefined), the “activity change, negative = inhibition” value was -3.95%.
Same read-out and setting: the same measure for `CCc1ccc(C(=O)C(C)Sc2nc3ccccc3c(=O)n2CCC(=O)OC)cc1` (centres undefined): -1.17%.
On to `Cc1ccc(C2(O)CCN(c3nccc(CCC(F)(F)F)n3)CC2)nc1`, for which the Potency is 22.4 µM (active).
Turning to `CCCCCCCCOc1ccc(C(=O)c2ccccc2O)c(O)c1`, the “activity change, negative = inhibition” value is -22.5%.
Still for that read-out and setting: the same measure for `COc1ccc(-c2c(NC(=O)C(C)C)oc3c(C)cccc3c2=O)cc1`: 14.7%; for `O=C(C1CCCC1)N1Cc2ccccc2CC2(CCCCN2CC2CCNCC2)C1` (centres undefined): -21.9% [at 115 µM].
As to `Fc1ccc(Cc2nc3nccc(-c4ccco4)n3n2)cc1`, the Potency is 20 µM (active).
As to `COc1ccc(CN2CCn3c(nn(-c4ccncc4)c3=O)C2)cc1`, the “activity change, negative = inhibition” value is -4.9%.
On the same count and under the same terms, the same measure for `O=C(c1ccc(C(F)(F)F)cc1)N1CCn2c(nn(-c3cccc(Cl)c3)c2=O)C1`: -25.1%; for `CN1C(=O)CC(C(=O)O)C12CCN(CCc1ccccn1)CC2` (centres undefined): 25.7%.
The same measure, in the same setting: the same measure for `O=C(Cc1cccn1-c1ccccc1)N1CCOCC1`: -6.08%.
Regarding `CCn1cnnc1CC1CCN(C(=O)c2cc(-c3ccc(F)cc3)nc3ccccc23)CC1`, the Potency is 22.4 µM (active).
Consider `O=C(Cn1ncn2nc(-c3cccs3)cc2c1=O)N1CCCCCC1`, for which the “activity change, negative = inhibition” value is -16.6%.
Still for that read-out and setting: with `COc1ccc(S(=O)(=O)NCCc2noc(-c3ccncc3)n2)cc1` the figure was 13.7%.
Consider `O=C(NC1CCN(c2cc(-c3cccs3)[nH]n2)C1)c1ccc(Br)cc1` (centres undefined), for which the Potency was 4.47 µM (active).
On to `Cc1nn(-c2nc3c(c(=O)n(CCN4CCCCC4)c(=O)n3C)n2C)c(C)c1C`, for which the “activity change, negative = inhibition” value is 15.4%.
On the same count and under the same terms, the same measure for `O=C(N[C@@H]1CCOC[C@H]1Oc1ccccn1)c1cc(C2CC2)no1`: 30.4%; for `O=C(COc1cccc(-n2cnnn2)c1)Nc1ccc(S(=O)(=O)N2CCOCC2)cc1`: 1.49%.
Still for that read-out and setting: the same measure for `CC(Oc1ccc(Cl)cc1)c1nc(-c2ccc(Cl)cc2)no1` (centres undefined): -5%; for `Cc1ccc(C(=O)C(C)Sc2nnc3ccccn23)cc1` (centres undefined): 18.6%.
Same read-out and setting: with `CC(C)(C#N)C(=O)NCCc1ccc(OCc2ccccc2)cc1` the figure was 18%; with `COc1ccc(-c2c3c(=O)n(C)c(=O)n(C)c3c3n2C(C)(C)COC3c2cccc(OC)c2)cc1` (centres undefined), 9.3%; with `N#CCCNC(=O)CSc1nc(C2CC2)nc2ccccc12`, -14.8%.
In the case of `CN(Cc1nccn1C)C(=O)c1cc(CN2CCC(Cc3ccccc3)CC2)on1`, the “activity change, negative = inhibition” value was -7.68%.
